RE007 growth inh: less growth of the S. pombe RE007 Vpr strain; actives 0.21% (n = 360,000); Potency, µM (titrated, usually from 92.2 µM), for the others: at the top dose activity change, negative = less growth, hits mostly inhibitors; S. pombe RE007 Vpr strain, BacTiter-Glo ATP luminescence, 24 h; active means well fitted falling curve with a large enough effect; inconclusive means small, poorly fitted or top-dose-only effect; inactive means no such curve, though single readings can be large or run the other way; further: potency means the concentration at half of the fitted maximal effect; on the % scale 0 is the no-effect control and ±100 the full control effect; nearly all actives have a fitted effect of over 50% in size
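Fission yeast RE007 carrying one integrated HIV-1 vpr copy, seeded at OD 0.01 in PMG+AL medium with 23 nL pinned compound. Grown 24 h at 30 degrees; viability read by BacTiter-Glo luminescence after 5 min.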
LmPK inh: LmPK (Leishmania mexicana) enzyme inhibition | Q27686 | purified LmPK, Kinase-Glo ATP luminescence, 1 h | Potency, µM (titrated, usually from 57.5 µM), for inactives: top-dose activity change, negative = inhibition, hits mostly inhibitors | actives 0.37% (n = 290,000); further: potency means the concentration at half of the fitted maximal effect; on the % scale 0 is the no-effect control and ±100 the full control effect
Target sequence (Q27686 whole entry, looked up): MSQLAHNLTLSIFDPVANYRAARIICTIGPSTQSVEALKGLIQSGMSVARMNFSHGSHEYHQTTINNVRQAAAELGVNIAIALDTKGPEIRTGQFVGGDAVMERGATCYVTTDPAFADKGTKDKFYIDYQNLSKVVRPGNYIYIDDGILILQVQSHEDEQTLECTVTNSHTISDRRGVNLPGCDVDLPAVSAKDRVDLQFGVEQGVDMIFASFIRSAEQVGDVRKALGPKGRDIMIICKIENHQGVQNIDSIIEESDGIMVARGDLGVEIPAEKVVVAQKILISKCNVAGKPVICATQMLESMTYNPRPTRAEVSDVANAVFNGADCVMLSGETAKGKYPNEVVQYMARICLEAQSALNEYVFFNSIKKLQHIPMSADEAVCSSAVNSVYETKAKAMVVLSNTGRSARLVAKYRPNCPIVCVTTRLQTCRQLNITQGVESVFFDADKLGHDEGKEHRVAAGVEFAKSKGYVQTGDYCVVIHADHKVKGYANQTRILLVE
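Purified LmPK (0.1 nM) with 0.5 mM PEP and 0.1 mM ADP in imidazole buffer pH 7.2 with MgCl2/KCl, 1 h at room temperature. ATP formed was read by luciferase luminescence and normalized to no-enzyme and uninhibited controls.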
TbPYK inhibitor: blocks Trypanosoma brucei pyruvate kinase; Q57TT1; TbPYK enzyme, Kinase-Glo Plus ATP luminescence, 45 min; Potency, µM (series often up to 76.8 µM), inactives show at the top dose activity, negative = inhibition, hits mostly inhibitors; actives 0.12% (n = 410,000); AID 624173; further: potency means the concentration at half of the fitted maximal effect; on the % scale 0 is the no-effect control and ±100 the full control effect; nearly all actives have a fitted effect of over 50% in size
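Activity of T. brucei pyruvate kinase was followed by Kinase-Glo Plus luminescence after the enzyme reacted 45 min at room temperature with 130 uM ADP (final) and substrate. Test compounds were added before ADP at multiple concentrations.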
Giardia FBPA inh: Giardia lamblia aldolase inhibition. A8B2U2. purified Giardia FBPA. Potency, µM (highest dose often 59.6 µM), for the others: at the highest dose activity, negative = inhibition, most hits filed as inhibitors. actives 0.71% (n = 290,000); further: potency means the concentration at half of the fitted maximal effect; on the % scale 0 is the no-effect control and ±100 the full control effect; nearly all actives have a fitted effect of over 55% in size
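40 nM FBPA preincubated 10 min at RT with compound (up to 57.5 uM final), then substrate plus GAPDH/TPI/NAD/arsenate coupling and diaphorase/resazurin added. Fluorescence read after 20 min at RT, 525/598 nm.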
NS1 inh: blocks influenza NS1 protein function; Potency, µM (titrated, usually from 46.1 µM), for inactives: at the highest dose activity, positive = more growth; actives 0.4% (n = 270,000); AID 2326; calls by dose curve; further: potency means the concentration at half of the fitted maximal effect; actives are rising curves; nearly all actives have a fitted effect of over 50% in size
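In this qHTS, NS1 from influenza A is expressed in budding yeast, where it slows growth. Cells are switched from glucose to 2% galactose medium (pH 6.0, -URA), treated with compound, and growth recovery is read at OD600.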
Sm TGR block: S. mansoni TGR enzyme inhibition | Q962Y6 | purified TGR, DTNB reduction, TNB absorbance 405 nm | actives 3% (n = 360,000) | Potency, µM (top dose mostly 114 µM), for inactives: at the highest dose activity change, negative = inhibition, hits mostly inhibitors; further: potency means the concentration at half of the fitted maximal effect; on the % scale 0 is the no-effect control and ±100 the full control effect; nearly all actives have a fitted effect of over 60% in size
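Kinetic colorimetric format: TGR-catalysed, NADPH-driven DTNB reduction monitored via TNB absorbance. Enzyme dispensed at 20 nM; compound exposure 15 min at room temperature before reaction start.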
Flu NS1 inh: influenza NS1 function inhibition validation; AID 492980; influenza NS1 function cell assay, 15-point titration; shares compounds with NS1 inh; 1,400 tested, under 10 active; activity change, negative = inhibition, % at 32.9 µM; calls by dose curve; further: 0% is about no effect
Flu PR8 replic: reduces influenza A/PR/8/34 replication in MDCK cells. virus titer (log TCID50), log10 TCID50 at 5 µM. AID 504647. shares compounds with NS1 inh. actives 30% (n = 95). MDCK infected influenza A/PR/8/34, virus titer TCID50; active compounds read low; call rule not given here
Starred values were filed as active, the others as inactive; ? = inconclusive; nt = no result shown; [ ] = remark or other dose. In the library only some 3.5% were active in any assay of this set; here they are far more common. Unless noted, the call rests on the fitted dose curve; in most records, active means well fitted curve in the direction sought with a large enough effect; inconclusive means small, poorly fitted or top-dose-only effect, or another doubt; inactive means no such curve, though single readings can be large; an effect the other way counts as inactive or inconclusive.

SMILES	RE007 growth inh	LmPK inh	TbPYK inhibitor	Giardia FBPA inh	NS1 inh	Sm TGR block	Flu NS1 inh	others
Cc1ccc2c(c1)c1c3n2CCN=C3CCC1	-17%	7%	5%	-6%	1%	-20%	nt
CCOC(=O)c1ccc2ncc(C(=O)OCC)c(Nc3ccc(C)c(Br)c3)c2c1	nt	nt	-17%	nt	nt	-8%	nt
Cc1ccc(N(CC(=O)Nc2cccc(C)c2)S(=O)(=O)c2cccc3nonc23)cc1	nt	4%	8%	-26%	7.1µM*	-3%	-14	Flu PR8 replic=8.3
O=C(Nc1nnc(-c2ccco2)s1)C1CCN(S(=O)(=O)c2ccc(Cl)cc2)CC1	-4%	4%	-5%	5%	-8%	0%	nt
CCOc1ccc(NC(=S)NC(=O)/C=C/c2ccc(OC)c(OC)c2)c([N+](=O)[O-])c1	-1%	-4%	-6%	nt	4µM*	10%	-23
COc1ccc(Cn2c(/C=C/c3ccccc3)nc3ccccc32)cc1	-20%	-29%	2%	-21%	-96%	-22%	nt
Cc1cccc(OCc2nnc(SCC(=O)N3c4ccccc4CCc4ccccc43)o2)c1	1%	4%	-6%	-8%	13µM*	3%	-20	Flu PR8 replic=8.5
Cc1ccccc1NC(=O)COC(=O)c1cc[n+]([O-])cc1	2%	nt	-2%	nt	nt	5%	nt
CC(C)C[C@H](NC(=O)c1nc[nH]c1C(=O)NC(c1ccccc1)c1ccccc1)C(=O)OC(C)(C)C	10%	1%	0%	-16%	10µM*	5%	15
CCCCCCCCCCCC	nt	nt	nt	0%	nt	nt	nt
Cc1cccc(NC(=O)N2CC=C(c3c[nH]c4ccccc34)CC2)c1C	nt	nt	-2%[15.4 µM]	nt	nt	-29%	nt
O=C(NNC(=S)NC1CCCCC1)c1cccs1	18%	6%	-11%	-2%	2.5µM*	-1%	11
COc1ccc(CCNC(=O)c2ccc3c(c2)N(Cc2ccc(C)cc2)CCS3)cc1OC	-1%	4%	-2%	nt	7.9µM*	2%	0
COc1ccc2c(c1)c1c(c(=O)n(-c3ccccc3)c(=O)n1CC(=O)Nc1ccc(F)cc1)n2C	nt	nt	0%	nt	nt	-1%	nt
COc1ccc(N2CCN(C(c3ccccc3)c3sc4nc(-c5ccco5)nn4c3O)CC2)cc1 (stereo not drawn)	nt	nt	-3%	nt	nt	3%	nt
Cc1ccc(N(CC(=O)N/N=C/c2ccco2)S(=O)(=O)c2ccccc2)cc1	6%	0%	0%	-2%	11µM*	25µM*	-19	Flu PR8 replic=7.7
CCc1ccc(S(=O)(=O)c2nnn3c2nc(NCc2cccs2)c2sccc23)cc1	nt	nt	-1%	nt	nt	1%	nt
COc1ccccc1N1CCN(CC(O)c2ccccc2)CC1 (stereo not drawn)	1%	1%	-3%	-5%	-19%	0%	nt
CCN1CCN(Cc2c(O)ccc3c2O/C(=C\C=C\c2ccccc2)C3=O)CC1	2%	-12%	-10%	17%	10µM*	35µM*	-35
O=c1c2ccccc2cnn1Cc1n[nH]c(=S)n1-c1ccc(F)c(Cl)c1	-8%	2%	?	5%	nt	-2%	nt
O=C(Nc1nnc(SCc2ccc(F)cc2)s1)C1Cc2ccccc2CN1C(=O)c1ccco1 (stereo not drawn)	7%	0%	-11%	-1%	7.9µM*	-34%	6
O=C(C1CCCN(S(=O)(=O)c2cccc3nonc23)C1)N1CCC(Cc2ccccc2)CC1 (stereo not drawn)	5%	-1%	-4%	15%	10µM*	-6%	-33
